# Most compounds without a hit are left out; they make up all but 9.6% or so of the library.
# USP30 inh = inhibitors of human USP30 deubiquitinase; Q70CQ3; purified USP30, Ub-rhodamine cleavage fluorescence; inhibition, % at 25 µM; actives 5.3% (n = 47,000)
# Target sequence (Q70CQ3 whole entry, looked up): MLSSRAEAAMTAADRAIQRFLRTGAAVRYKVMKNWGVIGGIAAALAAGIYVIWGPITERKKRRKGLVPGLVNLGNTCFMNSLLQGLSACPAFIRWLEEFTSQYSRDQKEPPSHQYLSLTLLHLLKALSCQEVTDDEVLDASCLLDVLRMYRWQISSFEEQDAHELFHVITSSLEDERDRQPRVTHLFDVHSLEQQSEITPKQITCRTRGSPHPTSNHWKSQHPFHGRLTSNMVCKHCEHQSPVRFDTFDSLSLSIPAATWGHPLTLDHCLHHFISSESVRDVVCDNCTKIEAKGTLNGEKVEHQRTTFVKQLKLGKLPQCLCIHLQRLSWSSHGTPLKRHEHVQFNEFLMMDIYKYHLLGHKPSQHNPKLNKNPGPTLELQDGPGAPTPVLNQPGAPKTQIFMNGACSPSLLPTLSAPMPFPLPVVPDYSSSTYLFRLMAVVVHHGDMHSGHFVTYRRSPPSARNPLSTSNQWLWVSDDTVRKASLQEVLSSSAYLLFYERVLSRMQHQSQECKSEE
# USP17 block = inhibitors of human USP17 deubiquitinase; purified USP17, Ub-rhodamine cleavage fluorescence, 3 h; inhibition, % at 50 µM; actives 6.5% (n = 47,000); AID 1645855
# The depositor's hits bear a star; i = inactive; nt = no result given. Cut-off read from the data, not from the text of the source: active = inhibition above about 30%; inactive = the rest.
SMILES,USP30 inh,USP17 block
CC(=O)N[C@@]12CN(C)CC[C@@H]1[C@@H](c1ccccc1)N(CC(=O)Nc1cc(C)n(C)n1)C2,-32,-4
CCn1c(=O)[nH]c2cc(-c3nc(-c4ccc(F)cc4)no3)ccc2c1=O,-96,-20
Cc1cccc(C)c1-n1nnnc1C(C)(C)N1CCOCC1,-2,2
COc1ccc(NC(=O)C(=O)NCCN2CCN(C(=O)c3c(F)cccc3F)CC2)cc1,33*,6
COc1cccc(NC(=O)CCCSc2nc3ccccc3[nH]2)c1,-7,-5
O=C(O)/C=C/c1nc(-c2cccc([N+](=O)[O-])c2)n2ccccc12,-31,-8
CCc1ccccc1NC(=O)N1CCN(Cc2ccc3nccnc3c2)CC1,-3,-5
Cc1ccc(C(=O)N[C@@H](C)c2nnc3ccccn23)cc1,11,2
COCCNC(=O)Cn1c(=O)n(Cc2ccc(C(=O)NCc3ccc(C)cc3)cc2)c(=O)c2ccccc21,90*,77*
Cc1ccc(-c2nsc(NC(=O)COc3ccccc3C)n2)cc1,-188,-19
Cc1nn(-c2ccc(F)cc2)c(C)c1S(=O)(=O)NCc1cccnc1,1,11
Cc1ccc(Sc2c(C(F)(F)F)[nH]n(-c3ccccc3)c2=O)cc1,28,33*
O=C(Cn1c(SCCOc2ccccc2)nc2ccccc21)N1CCCCC1,17,7
COc1c2nc3ccccc3oc-2cc(=O)c1OC,-13,71*
COc1ccc(CC(=O)N2CCC(Nc3cccnc3)C2)cc1 (stereo not drawn),-132,42*
CC1CC(c2ccccc2)n2ncnc2N1C(=O)COc1ccccc1 (stereo not drawn),-18,1
Cc1oc2ncn3nc(C(C)Oc4cccc5ccccc45)nc3c2c1C (stereo not drawn),-144,32*
COc1ccc(C(=O)Nc2cc(F)c3nc(N4CCOCC4)ccc3c2)c(OC)c1,-127,73*
O=C(Cn1cncc(C(=O)NC2CCCC2)c1=O)Nc1cccc(F)c1,0,82*
O=C(CCn1c(=O)c2ccccc2n(Cc2cccc([N+](=O)[O-])c2)c1=O)N1CC=C(c2ccccc2)CC1,39*,8
Cc1cc(C)nc(SCc2cc(=O)n3[nH]c(C)c(-c4ccccc4)c3n2)n1,46*,-5
COc1cccc(-n2cnc3cc(C(=O)NC4CC4)ccc3c2=O)c1,-14,73*
CNc1nc(C2CCN(C)CC2)nc2c1CN(C(=O)C1CCCO1)CC2 (stereo not drawn),12,5
Cc1ccccc1NC(=O)Cn1c(C)ncc(C(=O)NC2CC2)c1=O,9,2
Cc1cc(=O)n2c(n1)NC(N1CCC(Cc3ccccc3)CC1)=NC2c1ccccc1 (stereo not drawn),13,11
SMILES,USP30 inh,USP17 block
O=S(=O)(c1ccc2c(c1)OCCCO2)N1CCN(Cc2nc3ccccc3o2)CC1,0,-4
COc1ccccc1C1Cn2ccnc2CN1C(=O)c1c(C)noc1C (stereo not drawn),-10,-7
CCCCC[C@H](O)/C=C/C=C/CCCCCCCC(=O)O,14,3
COCCCn1c(SCCc2ccccc2)nc2cc(OC)c(OC)cc2c1=N,3,43*
CCN1C[C@H]2CCN(Cc3cccnc3)CC[C@H]2S1(=O)=O,-60,-13
CC1CCN(c2ccc(C(=O)N3CCc4ccccc43)nn2)CC1,-3,-19
COc1ccc(NS(=O)(=O)c2cc(NC(=O)C3CC3)ccc2N2CCCCC2)cc1,6,-3
Cc1cn2c(=O)c(S(=O)(=O)NCC3CCCO3)c(C)nc2s1 (stereo not drawn),20,12
O=C(CSc1ccc2nnc(CCNS(=O)(=O)c3ccccc3)n2n1)NCc1ccc(F)cc1,16,39*
CN(C)C(=O)[C@H]1C[C@@H]2CN(S(=O)(=O)C3CC3)C[C@H]1O2,-7,-4
CN1CCN(CCC(=O)Nc2cc(C(F)(F)F)ccc2Cl)CC1,14,11
O=C(COC(=O)CC(c1ccccc1)c1ccccc1)Nc1cc(S(=O)(=O)N2CCOCC2)ccc1N1CCOCC1,-96,-32
COc1ccccc1CNC(=O)c1cnc(Nc2ccccc2OC)c2ccccc12,-12,-4
CC(C)=CCc1c(O)cc2c(c1C)OC(=O)c1c(C)c(Cl)c(O)c(CO)c1O2,39*,37*
CC(C)c1cc(=O)[nH]c(N2CCN(c3ccccc3)CC2)n1,18,7
COCCNC(=O)c1cc(-c2ccn(CC3CC3)n2)n2ccccc12,-257,-66
O=C(c1nnn(-c2ccc(F)cc2)c1-c1ccncc1)N1CCSCC1,11,-4
CN1CCN(Cc2nc(-c3ccc(N4CCCCC4)nc3)no2)CC1,33*,-2
O=S(=O)(c1ccc(Cc2ncc(C(F)(F)F)cc2Cl)s1)N1CCN(c2ccc(F)cc2)CC1,-50,-15
Cc1cc(C)c(-c2nc(NC(=O)c3cnccn3)sc2C)cc1C,-58,-53
CCc1ccccc1NC(=O)N1CCC2(CC1)Nc1ccccc1-n1cccc12,3,45*
COc1ccc(NC(=O)Cc2nc(-c3cccc(Cl)c3)no2)cc1,-29,-24
Cc1cnnn1-c1ccc(C(=O)Nc2ccccc2Cl)cc1,nt,1
O=C(Nc1ccc2[nH]c(=O)[nH]c2c1)c1cc2c(s1)CCCCC2,-63,26
Cc1nnc(-c2ccc3ccn(CC(=O)NC4CCCC4)c3c2)o1,2,-11
SMILES,USP30 inh,USP17 block
O=C(CCc1nnc2ccc(N3CCOCC3)nn12)Nc1ccccc1F,-2,3
O=C(Cn1cccc1-c1nnc(C2CC2)o1)Nc1cccc(F)c1,-8,32*
O=C(COc1ccc(F)cc1Cl)N1CCSc2ccccc21,10,-1
CCN(CC)c1ccc2nnc(CCC(=O)N3CCCC3)n2n1,-5,0
COc1ccc(C2(c3nnc(C4CC4)o3)CCOCC2)cc1,-1,-8
COc1cccc(C2c3[nH]c4ccccc4c3C[C@@H]3C(=O)N(CC(O)c4ccccc4)CC(=O)N23)c1 (stereo partly drawn),-40,45*
CC1CCN(c2nc(F)c3c(c2F)S(=O)(=O)CCN3CC2CCCO2)CC1 (stereo not drawn),-9,-17
COC(=O)c1sccc1NC(=O)COc1ccsc1C(=O)OC,22,51*
CCN(Cc1ccc2c(c1)OCO2)C(=O)CSc1nnc(C(F)(F)F)n1C,11,2
CCOc1ccc(NC(=O)COc2cccc(-n3cnnn3)c2)cc1,34*,8
CCc1nc2ccc(Oc3ccc(C(=O)OC)cc3)cc2nc1CC,-16,-12
COc1cc2c(cc1OC)-c1cc(Nc3ccc(CN4CCCCC4)cc3)nc(=O)n1CC2,8,8
Cn1c(O)c(C2=Nc3ccccc3SC(c3cccc(O)c3)C2)c(=O)n(C)c1=O (stereo not drawn),-7,1
O=C(Nc1nc2c(s1)CN(C(=O)c1cnn(-c3ccccc3)n1)CC2)C1CCCO1 (stereo not drawn),-11,1
